PubChem BioAssay (NCI)
This is part of a sample that, as a whole, favours compounds with a hit. Of some 79,000 tested, about 15% had one in any assay. Calls of active or inactive are those of the source. Rule as the data show it: active = growth inhibition above about 70%; inactive = the rest.

How the values were obtained:
[1] = NCI Yeast Anticancer Drug Screen. Data for the wt1 strain (AID 149);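 also: 0% = growth of vehicle-treated wt1 cultures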; conditions: S. cerevisiae wt1 strain (SPY 50644) growth inhibition, hits give high values
Outline: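 Readout: yeast growth inhibition, normalised to vehicle controls, in the wt1 strain exposed to test compounds.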

[2] = NCI Yeast Anticancer Drug Screen. Data for the rad50EPP+ strain (AID 151);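 also: 0% = growth of vehicle-treated control cultures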; conditions: S. cerevisiae rad50 mutant strain, hits give high values
Outline: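 Vehicle-normalised growth inhibition; rad50EPP+ yeast strain, altered in DNA damage repair, compound-treated.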

[3] = NCI Yeast Anticancer Drug Screen. Data for the mgt1 strain (AID 153); conditions: S. cerevisiae mgt1 mutant growth inhibition, hits give high values
Outline: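 Vehicle-normalized growth inhibition is determined in mgt1 yeast, a strain selected for a defined alteration in DNA repair or cell cycle control.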

[4] = NCI Yeast Anticancer Drug Screen. Data for the rad50 strain (AID 155);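 also: 0% = growth of vehicle-only cultures of the same strain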; conditions: S. cerevisiae rad50 strain growth inhibition, hits give high values
Outline: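 Compounds were tested on a yeast strain with an engineered DNA damage repair alteration; the reported value is growth inhibition normalised to vehicle treatment.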

[5] = NCI Yeast Anticancer Drug Screen. Data for the mec2-1 strain (AID 157); conditions: S. cerevisiae mec2-1 strain, hits give high values
Outline: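 Mutant yeast (mec2-1) grown with compound; growth inhibition relative to vehicle control reported.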

[6] = NCI Yeast Anticancer Drug Screen. Data for the rad14 strain (AID 159);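 also: 0% = growth of vehicle-treated control cultures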; conditions: S. cerevisiae rad14 strain growth inhibition, hits give high values
Outline: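 Compound-treated yeast with a defined DNA-repair lesion; growth inhibition normalised to vehicle-treated cultures.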

[7] = NCI Yeast Anticancer Drug Screen. Data for the sgs1 mgt1 strain (AID 161);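 also: 0% = growth of cultures given vehicle only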; conditions: S. cerevisiae sgs1 mgt1 strain, hits give high values
Outline: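 Yeast cells carrying a defined DNA-repair defect were exposed to test compounds. Growth inhibition was measured relative to vehicle-treated controls.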

[8] = NCI Yeast Anticancer Drug Screen. Data for the CLN2oe strain (AID 163);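 also: 0% = growth of vehicle-only control cultures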; conditions: S. cerevisiae CLN2oe strain, hits give high values
Outline: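 Compounds are applied to yeast harbouring a defined cell-cycle control change; reduced growth compared with vehicle-treated controls gives the value.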

[9] = NCI Yeast Anticancer Drug Screen. Data for the cln2 rad14 strain (AID 165);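 also: 0% = growth equal to vehicle treated cultures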; conditions: S. cerevisiae cln2 rad14 strain, hits give high values
Outline: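 Readout is yeast growth inhibition versus vehicle-treated controls, using a strain with cln2 and rad14 alterations exposed to compound.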

[10] = NCI Yeast Anticancer Drug Screen. Data for the bub3 strain (AID 167); conditions: S. cerevisiae bub3 mutant strain, hits give high values
Outline: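 Growth of a checkpoint-deficient yeast mutant is measured after compound exposure. Values represent inhibition relative to vehicle.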

[11] = NCI Yeast Anticancer Drug Screen. Data for the wt2 strain (AID 169);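 also: 0% = growth of vehicle-treated yeast cultures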; conditions: S. cerevisiae wt2 strain growth inhibition, hits give high values
Outline: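 Against vehicle-treated controls, the growth of yeast exposed to each compound was compared, and the inhibition was recorded.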

[12] = NCI Yeast Anticancer Drug Screen. Data for the mlh1 strain (AID 171);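 also: 0% = growth of vehicle-treated control cultures of the same strain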; conditions: S. cerevisiae mlh1 strain growth inhibition, hits give high values
Outline: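 Measured: yeast growth. Reference: vehicle-treated controls. Organism: strain with a defined alteration affecting DNA damage repair or cell cycle control, treated with compound.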

[13] = NCI Yeast Anticancer Drug Screen. Data for the sgs1 strain (AID 173);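 also: 0% = growth of vehicle-only control cultures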; conditions: S. cerevisiae sgs1 mutant, hits give high values
Outline: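 Each compound was added to cultures of the altered yeast strain. Growth was recorded, and inhibition was derived by comparison with vehicle controls.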

[14] = NCI Yeast Anticancer Drug Screen. Data for the rad18 strain (AID 177); conditions: S. cerevisiae rad18 mutant growth inhibition, hits give high values
Outline: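 Vehicle-treated cultures served as the baseline for scoring compound-induced growth inhibition in DNA-repair-mutant yeast.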

[15] = NCI Yeast Anticancer Drug Screen. Data for the rad52 strain (AID 147);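 also: 0% = growth of vehicle-treated control cultures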; conditions: S. cerevisiae rad52 mutant growth inhibition, hits give high values
Outline: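 The repair-mutant yeast strain was incubated with compounds, then growth was read and inhibition derived relative to vehicle.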

[16] = NCI Yeast Anticancer Drug Screen. Data for the mlh1 rad18 strain (AID 175); conditions: S. cerevisiae mlh1 rad18 strain growth inhibition, hits give high values
Outline: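 Genetically defined yeast (DNA repair-deficient) exposed to compounds; growth inhibition determined relative to vehicle.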

[17] = at 5.0 µM (retest, dose inferred, filed as 0.5)
[18] = at 50.0 µM (retest, dose inferred, filed as 5.0)

Measured: growth inhibition

OCC(O)C(O)CO (stereo not given) (tested in a mixture with another compound)
active: [4]; [18] 82%
inactive: [1]; at 1.2 µM -4% | [1]; at 3.7 µM -4% | [1]; at 11.0 µM -5% | [1]; at 33.0 µM -2% | [1]; at 100.0 µM 0% | [2]; at 1.2 µM 1% | [2]; at 3.7 µM 2% | [2]; at 11.0 µM 6% | [2]; at 33.0 µM 9% | [2]; at 100.0 µM 10% | [3]; at 1.2 µM 0% | [3]; at 3.7 µM -2% | [3]; at 11.0 µM -1% | [3]; at 33.0 µM 5% | [3]; at 100.0 µM 0% | [4]; at 1.2 µM -8% | [4]; at 3.7 µM -17% | [4]; [17] -130% | [4]; at 11.0 µM -3% | [4]; at 33.0 µM 16% | [4]; at 50.0 µM 15.4% | [4]; at 100.0 µM -1% | [5]; at 1.2 µM -1% | [5]; at 3.7 µM 0% | [5]; [17] -47% | [5]; at 11.0 µM -6% | [5]; at 33.0 µM 0% | [5]; [18] -1% | [5]; at 50.0 µM 32.4% | [5]; at 100.0 µM 3% | [6]; at 1.2 µM -1% | [6]; at 3.7 µM -5% | [6]; at 11.0 µM -4% | [6]; at 33.0 µM -3% | [6]; at 100.0 µM -1% | [7]; [17] -57% | [7]; [18] 39% | [7]; at 50.0 µM -2.1% | [8]; at 1.2 µM 2% | [8]; at 3.7 µM -1% | [8]; at 11.0 µM 0% | [8]; at 33.0 µM 0% | [8]; at 100.0 µM 1% | [9]; [17] -60% | [9]; [18] -30% | [9]; at 50.0 µM -44.6% | [10]; at 1.2 µM -1% | [10]; at 3.7 µM -4% | [10]; [17] -64% | [10]; at 11.0 µM -3% | [10]; at 33.0 µM -2% | [10]; [18] 25% | [10]; at 50.0 µM 12.3% | [10]; at 100.0 µM 3% | [11]; at 1.2 µM -2% | [11]; at 3.7 µM 1% | [11]; at 11.0 µM 0% | [11]; at 33.0 µM -2% | [11]; at 100.0 µM 0% | [12]; at 1.2 µM 8% | [12]; at 3.7 µM -1% | [12]; at 11.0 µM -5% | [12]; at 33.0 µM -5% | [12]; at 100.0 µM -3% | [13]; at 1.2 µM -1% | [13]; at 3.7 µM 1% | [13]; at 11.0 µM 2% | [13]; at 33.0 µM 2% | [13]; at 100.0 µM -2% | [14]; at 1.2 µM -4% | [14]; at 3.7 µM -3% | [14]; at 11.0 µM -2% | [14]; at 33.0 µM -2% | [14]; at 100.0 µM 1%

CNC(=O)ON(C(C)=O)C(=O)NC
active: [7]; [18] 100% | [7]; at 50.0 µM 87.7% | [9]; [18] 99% | [9]; at 50.0 µM 86.2% | [10]; [18] 100%
inactive: [15]; at 1.2 µM -27% | [15]; at 3.7 µM -14% | [15]; at 11.0 µM -22% | [15]; at 33.0 µM -38% | [15]; at 100.0 µM -24% | [2]; at 1.2 µM -19% | [2]; at 3.7 µM -15% | [2]; at 11.0 µM -15% | [2]; at 33.0 µM -6% | [2]; at 100.0 µM 42% | [3]; at 1.2 µM -9% | [3]; at 3.7 µM 0% | [3]; at 11.0 µM 0% | [3]; at 33.0 µM 8% | [3]; at 100.0 µM 12% | [4]; at 1.2 µM -17% | [4]; at 3.7 µM -40% | [4]; [17] 13% | [4]; at 11.0 µM -20% | [4]; at 33.0 µM -17% | [4]; [18] 26% | [4]; at 100.0 µM -4% | [5]; at 1.2 µM -9% | [5]; at 3.7 µM -4% | [5]; [17] 2% | [5]; at 11.0 µM 5% | [5]; at 33.0 µM 4% | [5]; [18] 31% | [5]; at 100.0 µM -9% | [6]; at 1.2 µM -47% | [6]; at 3.7 µM -35% | [6]; at 11.0 µM -48% | [6]; at 33.0 µM -47% | [6]; at 100.0 µM -47% | [7]; [17] 62% | [8]; at 1.2 µM -30% | [8]; at 3.7 µM 2% | [8]; at 11.0 µM 19% | [8]; at 33.0 µM 14% | [8]; at 100.0 µM 11% | [9]; [17] 35% | [10]; at 1.2 µM 3% | [10]; at 3.7 µM 4% | [10]; [17] 31% | [10]; at 11.0 µM 23% | [10]; at 33.0 µM 35% | [10]; at 50.0 µM 52% | [10]; at 100.0 µM 60% | [11]; at 1.2 µM -24% | [11]; at 3.7 µM -20% | [11]; at 11.0 µM -22% | [11]; at 33.0 µM -42% | [11]; at 100.0 µM -10% | [12]; at 1.2 µM -43% | [12]; at 3.7 µM -27% | [12]; at 11.0 µM -11% | [12]; at 33.0 µM 4% | [12]; at 100.0 µM -9% | [13]; at 1.2 µM -26% | [13]; at 3.7 µM -49% | [13]; at 11.0 µM -13% | [13]; at 33.0 µM -15% | [13]; at 100.0 µM -19% | [16]; [17] 12% | [16]; [18] 22% | [14]; at 1.2 µM -6% | [14]; at 3.7 µM -24% | [14]; at 11.0 µM -21% | [14]; at 33.0 µM 0% | [14]; at 100.0 µM 24%

Nc1nc(-c2ccccc2)c(-c2ccccc2)[se]1
active: [7]; at 50.0 µM 86.2%
inactive: [15]; at 1.2 µM 3% | [15]; at 3.7 µM 3% | [15]; at 11.0 µM 0% | [15]; at 33.0 µM 12% | [15]; at 100.0 µM 28% | [2]; at 1.2 µM -1% | [2]; at 3.7 µM 7% | [2]; at 11.0 µM 9% | [2]; at 33.0 µM 18% | [2]; at 100.0 µM 25% | [3]; at 1.2 µM -3% | [3]; at 3.7 µM 1% | [3]; at 11.0 µM 0% | [3]; at 33.0 µM 2% | [3]; at 100.0 µM 12% | [4]; at 1.2 µM 7% | [4]; at 3.7 µM 4% | [4]; [17] 7% | [4]; at 11.0 µM 5% | [4]; at 33.0 µM 16% | [4]; [18] 10% | [4]; at 50.0 µM 51.1% | [4]; at 100.0 µM 32% | [5]; at 1.2 µM -1% | [5]; at 3.7 µM 1% | [5]; [17] 11% | [5]; at 11.0 µM 0% | [5]; at 33.0 µM 3% | [5]; [18] 10% | [5]; at 50.0 µM 22.9% | [5]; at 100.0 µM 7% | [6]; at 1.2 µM 5% | [6]; at 3.7 µM 3% | [6]; at 11.0 µM 4% | [6]; at 33.0 µM 13% | [6]; at 100.0 µM 28% | [7]; [17] 10% | [7]; [18] 23% | [9]; [17] 11% | [9]; [18] 2% | [9]; at 50.0 µM -11.8% | [10]; at 1.2 µM -2% | [10]; at 3.7 µM -2% | [10]; [17] 3% | [10]; at 11.0 µM -3% | [10]; at 33.0 µM 3% | [10]; [18] 1% | [10]; at 50.0 µM 41.3% | [10]; at 100.0 µM 5% | [12]; at 1.2 µM 0% | [12]; at 3.7 µM 2% | [12]; at 11.0 µM 0% | [12]; at 33.0 µM 6% | [12]; at 100.0 µM 17% | [13]; at 1.2 µM -18% | [13]; at 3.7 µM 7% | [13]; at 11.0 µM 11% | [13]; at 33.0 µM 6% | [13]; at 100.0 µM 32%
